Results: PubChem BioAssay (EPA / NIEHS)
Several values for one entry are separate records, joined by “and”; a condition that tells them apart may be missing. Equal values may be shown once. Records with an inconclusive call do not appear. Activity calls are given as the source filed them. The calls were made as follows: active = hit-call score of the fitted dose curve at least 0.9, where 1 is the maximum; inconclusive = response in the unintended direction; inactive = score below 0.9.

Molecular target: human Casein Kinase 1-delta (CK1D), CSNK1D (gene 1453) (UniProt P48730)
Assay: NVS_ENZ_hCK1D: NovaScreen (NVS) Enzymatic Assay for human Casein Kinase 1-delta (CK1D) (AID 2283148)
Description: NVS_ENZ_hCK1D is a biochemical, single-readout assay that uses extracted gene-proteins in a cell-free assay. Measurements were taken 1 hour after chemical dosing in a 384-well plate.NVS_ENZ_hCK1D is one of one assay component(s) measured or calculated from the NVS_ENZ_hCK1D assay. It is designed to make measurements of enzyme activity, a form of enzyme reporter, as detected with fluorescence intensity signals by Fluorescence and electrophoretic mobility shift technology.Data from the assay component NVS_ENZ_hCK1D was analyzed into 1 assay endpoint. This assay endpoint, NVS_ENZ_hCK1D, was analyzed in the positive analysis fitting direction relative to DMSO as the negative control and baseline of activity. Using a type of enzyme reporter, loss-of-signal activity can be used to understand changes in the enzymatic activity as they relate to the gene CSNK1D. Furthermore, this assay endpoint can be referred to as a primary readout, because this assay has produced multiple assay endpoints where this one serves a enzymatic activity function. To generalize the intended target to other relatable targets, this assay endpoint is annotated to the kinase intended target family, where the subfamily is serine/threonine kinase.
Binding assays used specific radioligands (tritiated, iodinated) with non-radioactive competitive displacement ligands in agonist or antagonist protocols (as indicated) and various reference compounds and inhibitors to titrate specific binding to receptors and transporters. Most enzyme assays (CYPs, kinases, phosphatases, proteases, HDACs) used recombinant protein and specific substrates (fluorescence mostly, some colorimetric and radioactive) and inhibitors, followed by a biochemical separation of substrate and product. All assays for the biochemical HTS were initially run in duplicate at a single concentration (10 uM for CYP450 assays and 25 uM for all others). Assay-chemical combinations meeting a pre-defined threshold (e.g., 30% inhibition and other criteria defined below) were then run in singleton concentration-response format with maximum concentration of 20 uM for CYPs and 50 uM for all others. Each assay was run with positive and negative controls, and concurrent controls on every plate. The follow-up (secondary) screen tested active chemical-pairs in concentration series, as well as a few additional assays not tested in the primary screen, some selected negative inactives, and several cases re-run in the concentration series for confirmatory purposes.

human Casein Kinase 1-delta (CK1D), CSNK1D (gene 1453), sequence (P48730 whole entry, looked up): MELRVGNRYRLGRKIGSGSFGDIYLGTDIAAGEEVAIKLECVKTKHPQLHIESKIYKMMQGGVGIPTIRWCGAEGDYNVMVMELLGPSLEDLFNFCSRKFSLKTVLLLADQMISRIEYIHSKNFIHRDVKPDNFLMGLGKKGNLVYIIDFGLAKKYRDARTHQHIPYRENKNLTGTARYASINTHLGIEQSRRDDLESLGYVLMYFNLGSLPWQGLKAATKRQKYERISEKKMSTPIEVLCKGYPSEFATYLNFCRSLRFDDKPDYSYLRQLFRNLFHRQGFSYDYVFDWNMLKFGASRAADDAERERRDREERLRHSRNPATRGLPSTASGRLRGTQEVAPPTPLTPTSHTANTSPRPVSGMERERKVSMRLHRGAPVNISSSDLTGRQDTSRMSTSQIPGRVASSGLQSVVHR

Row | SMILES | AC50 | outcome
1 | S=C([S-])NCCNC(=S)[S-].[Mn+2] | 25 µM (active) | –
2 | c1ccc2[nH]c(-c3cscn3)nc2c1 | 19.8 µM (active) | –
3 | O=C(c1ccc(O)cc1O)c1ccc(O)cc1O | 17.3 µM (active) | –
4 | O=C(Nc1ccc([N+](=O)[O-])cc1Cl)c1cc(Cl)ccc1O | – | inactive
5 | CC(C)CCCCCCc1ccc(O)cc1 | – | inactive
6 | CC(=O)[C@H]1CC[C@H]2[C@@H]3CCC4=CC(=O)CC[C@]4(C)[C@H]3CC[C@]12C | – | inactive
7 | COC(=O)c1c(Cl)nn(C)c1S(=O)(=O)NC(=O)Nc1nc(OC)cc(OC)n1 | 21.1 µM (active) | –
8 | CCNc1nc(N)nc(Cl)n1 | 22.1 µM (active) | –
9 | S=C(S)NCCNC(=S)S.[Mn+2].[S-]C([S-])=NCCN=C([S-])[S-].[Zn+2] | 18.2 µM (active) and 33.6 µM (active) | –
10 | CCCCC(CC)COC(=O)c1ccccc1C(=O)O (stereo unspecified) | – | inactive
11 | CC(C)(c1ccc(O)cc1)c1ccc(O)cc1 | 25.4 µM (active) | –
